From PubChem BioAssay
MITF primary = human MITF inhibition, primary screen; O75030; AlphaScreen MITF homodimerization, bead proximity signal; inhibition, % at 2.6 µM; 0.91% of 650,000 active; AID 1259374; in the data active means inhibition above about 50%;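 further: 0% = vehicle wells with protein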
Target sequence (O75030 whole entry, looked up): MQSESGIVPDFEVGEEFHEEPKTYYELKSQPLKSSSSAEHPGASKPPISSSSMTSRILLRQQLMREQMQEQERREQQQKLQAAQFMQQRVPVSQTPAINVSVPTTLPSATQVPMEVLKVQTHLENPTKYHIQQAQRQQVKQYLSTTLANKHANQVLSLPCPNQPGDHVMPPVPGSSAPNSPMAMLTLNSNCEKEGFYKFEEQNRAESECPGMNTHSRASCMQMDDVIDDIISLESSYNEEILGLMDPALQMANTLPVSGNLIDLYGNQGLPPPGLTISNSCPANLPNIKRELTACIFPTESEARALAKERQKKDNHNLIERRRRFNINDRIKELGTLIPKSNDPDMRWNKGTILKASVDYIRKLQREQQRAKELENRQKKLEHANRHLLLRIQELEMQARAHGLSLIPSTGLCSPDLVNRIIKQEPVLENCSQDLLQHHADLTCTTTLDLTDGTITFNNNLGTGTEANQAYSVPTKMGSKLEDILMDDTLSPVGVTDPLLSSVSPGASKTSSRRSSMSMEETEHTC
TEAD-YAP inh = TEAD-YAP interaction inhibition; AID 1259422; HEK-TIYL cells, TEAD-Gal4/YAP UAS-luciferase luminescence; inhibition, % at 9.12 µM; 1.4% of 640,000 active; in the data active means inhibition above about 32%;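 further: 0% = median of test compound wells and 100% = reference inhibitor wells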
FBW7 activator = human FBW7 E3 ligase activation, primary screen | AlphaScreen FBW7–phospho-cyclin E peptide binding, activator screen | Q969H0 | 0.13% of 650,000 active | normalized activity (activation), % at 26.1 µM; in the data active means normalized activity above about 1.9%;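 further: purified mutant Fbw7 with reduced substrate affinity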
GPR151 activ = human GPR151 activation; Q8TDV0; PathHunter beta-arrestin GPR151 cells, luminescence; activation, % at 11.2 µM; 1% of 650,000 active; in the data active means activation above about 4.9%;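 further: 0% = median of compound wells and 100% = cells with positive control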
An asterisk follows results filed as active. A selection: hits, their analogues and other compounds. The true share with any hit is near 3.4%.

SMILES	MITF primary	TEAD-YAP inh	FBW7 activator	GPR151 activ
COc1ccc(CC(=O)Nc2cccc(-c3nnc(-c4ccccc4)o3)c2)cc1OC	23	53*	0	5
CCCCCCOc1ccc(/C=C(\C#N)C(=O)NCC2CCCO2)cc1OC (centres undefined)	9	-2	2.0*	-1
O=C(/C=C/c1ccc(F)cc1)Nc1ccccn1	11	57*	0	-8
CCOc1c(Br)ccc2c1sc1nc[nH]c(=O)c12	-1	4	0	0
COc1cc(OC)cc(C(=O)N2CCN(c3cc(Cl)ccc3C)CC2)c1	12	54*	0	0
COc1ccc(C2C(C#N)=C(N)Oc3c2sc2ccccc32)c(OC)c1 (centres undefined)	-3	64*	0	-1
c1ccc(-n2cnc3c(NC4CC4)nc(N4CCN(c5ccccn5)CC4)nc32)cc1	16	37*	0	-1
COc1cc(/C=C2/C(=N)N3N=C(C4CCCCC4)SC3=NC2=O)cc(OC)c1OC	4	1	0	0
Cn1ncc(-c2ccnc(Nc3ccc(N4CCOCC4)cc3)c2)c1N	0	35*	0	0
OC1(c2cccnc2)CCN(Cc2cccc(F)c2)CC1	7	5	0	0
O=C(CCCCn1c(=O)c2ccccc2n(Cc2ccccc2)c1=O)NCc1cccs1	0	38*	0	0
Cc1cc(C)c2oc(-c3cccc(NC(=S)NC(=O)c4ccco4)c3C)nc2c1	2	-4	0	1
Cc1cc(I)ccc1NC(=O)CSc1nc2c(c(-c3ccc(Cl)cc3)c1C#N)CCC2	13	17	1	-1
c1ccc(-c2ccc(N=c3oc4ccccc4cc3-c3nc4ccccc4[nH]3)cc2)cc1	9	-6	0	1
CC(=O)C/C(=N/NC(N)=S)C(F)(F)F	-5	55*	0	0
COCCNc1ccnc2c(-c3cccc(C(=O)O)c3)cnn12	-2	99*	0	1
CN(C)c1cc(F)cc(-c2ccnc(Nc3ccc(-n4cnc(N5CCC(O)CC5)n4)cc3)n2)c1	-9	65*	0	3
Cc1cccc(NC(=O)c2ccc(N)cc2)n1	10	61*	0	-6
COc1ccc(-c2cnnc(N/N=C/c3ccc(OCC(=O)O)cc3)n2)cc1	26	-1	0	0
CCOC(=O)c1c(/N=C/N(C)C)sc(C=C(C#N)C#N)c1-c1ccccc1	4	8	0	-1
Cc1c(C(=O)N2CCN(c3cccc(Cl)c3)CC2)sc2nc[nH]c(=O)c12	-9	48*	0	0
COc1ccc(N2CCN(c3ncnc4c3cnn4CCNC(=O)c3cccs3)CC2)cc1	-7	37*	0	1
CCC(CO)Nc1ccc2ncc(-c3ccccc3F)n2n1 (centres undefined)	2	42*	1	-1
O=C(CSc1nc2ccc(NC(=O)c3ccccc3)cc2s1)NCc1ccccc1	18	-18	0	2
CC(=O)C1=C(c2ccccc2)S/C(=C2/C(=S)C(C)(C)Nc3ccc(C)cc32)S1	57*	7	0	0
SMILES	MITF primary	TEAD-YAP inh	FBW7 activator	GPR151 activ
COc1ccc(NC(=O)C(C)Oc2ccc3oc(=O)cc(C)c3c2)cc1 (centres undefined)	22	-1	0	-1
CC(NC(=O)c1ccc(Cl)cc1Cl)C1COc2ccccc2O1 (centres undefined)	10	-11	0	-1
CCOc1cc(C)c(S(=O)(=O)N2CC(C)OC(C)C2)cc1C (centres undefined)	13	-3	0	1
COC(=O)CSC1=C(C#N)C(c2cccc(F)c2)CC(=O)N1 (centres undefined)	20	46*	0	1
O=C(N/N=C/C1CC2CCC1C2)c1cccc2ccccc12 (centres undefined)	-7	37*	0	0
COc1cc(OC)c(NS(=O)(=O)c2cc3c(cc2C)N(C)CCO3)cc1Cl	4	-4	0	3
Cc1ccc2cc(S(=O)(=O)NCc3ccc4c(c3)OCO4)ccc2c1	14	5	1	-1
Cc1[nH]nc2c1C1(CCN(CCc3ccccc3)CC1)C(C#N)=C(N)O2	0	8	-1	2
N#Cc1cc2c(nc1SC1CC(=O)N(c3ccccc3)C1=O)CCC2 (centres undefined)	-9	39*	0	1
c1ccc2c(c1)nc(NCc1ccncc1)c1nc3ccccc3n12	0	3	0	1
CC1=C(C(=O)OCCOc2ccccc2)C(c2ccc(Br)cc2)C2=C(CC(C)(C)CC2=O)N1 (centres undefined)	-3	-3	0	-1
Cc1cc(C)c(C#N)c(SC2CC(=O)N(c3ccccc3)C2=O)n1 (centres undefined)	3	38*	1	0
COc1ccccc1N1CCN(C(=O)C(C)c2ccc([N+](=O)[O-])cc2)CC1 (centres undefined)	3	2	0	1
COc1cccc(-c2cc(C(=O)N3CCOCC3)c3ccccc3n2)c1	-2	11	0	0
CCCCC(O)(CCCC)C(=O)NN(C(=O)c1csc2c1CCCC2)c1ccccc1	7	-6	0	1
Cc1ccc(N2NC3(CCCCCC3)NC2=S)cc1	7	-3	0	0
N#CC(C#N)C(C#N)(C#N)C1CCCC1=O (centres undefined)	78*	7	-1	-1
Cc1nc2cc(-c3ccccc3)nn2c(C)c1CCC(=O)O	6	51*	0	-5
COc1ccc(COC(=O)C2=C(C)NC3=C(C(=O)CC(C)(C)C3)C2c2ccc(O)c(OC)c2)cc1 (centres undefined)	10	4	0	0
C#CC1(NC(=O)[C@H]2C[C@H]2C(=O)O)CCCCC1	8	11	0	1
COc1ccc(S(=O)(=O)N2Cc3ccccc3CC2C(=O)Nc2ccc(C)cc2)cc1 (centres undefined)	-5	33*	0	1
O=C(Nc1cccc(Cl)c1)c1ccc(CN2CCc3ccccc3C2)cc1	-19	40*	0	-2
CC(C)n1cnc2c(NCc3nc4ccccc4[nH]3)nc(-c3cccc(N)c3)nc21	3	84*	0	2
CCCN1C(=O)COc2ccc(-c3csc(NC(=O)C(CC)CC)n3)cc21	3	32*	0	0
CC(=O)N1CC(C)Oc2cc(S(=O)(=O)Nc3ccc(C)c(F)c3)ccc21 (centres undefined)	7	12	0	0
O=C(c1ccc(OCc2ccccc2)cc1)N1CCCC1	14	84*	0	-9
Cc1c(CNCCc2ccco2)c(C(=O)O)c(C)n1Cc1c(F)cccc1Cl	7	-4	0	0
Cc1ccc(OCCn2cc(/C=C3/C(=N)N4N=C(C(C)C)SC4=NC3=O)c3ccccc32)cc1C	-2	-1	0	0
COc1ccccc1C(NC(=O)c1cccnc1)c1cc(Cl)c2cccnc2c1O (centres undefined)	4	19	0	1
